Reference: PubChem BioAssay (NCATS)
Inconclusive results are not listed. Activity calls are given as the source filed them. Calls follow the shape of the dose curve; as a rule, active = well fitted curve in the direction sought with a large enough effect; inconclusive = small, poorly fitted or top-dose-only effect, or another doubt; inactive = no such curve, though single readings can be large; an effect the other way counts as inactive or inconclusive.

Experiments:
[1] = Cell Viability - LYMP2-004 (AID 966); also: nearly all actives have a fitted effect of over 65% in size
In short: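 qHTS cytotoxicity: human lymphoblastoid line, 24 hr compound treatment, 37 C, complete medium. Viability read as cellular ATP via luciferase luminescence; tetraoctylammonium bromide served as positive control.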

[2] = Cell Viability - LYMP2-005 (AID 967); also: series mostly up to about 92 µM
In short: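 Acute cytotoxicity is scored as a concentration-dependent drop in intracellular ATP in human lymphoblastoid LYMP2-005 cells after 24 h compound treatment. ATP is quantified by luciferase luminescence, and AC50 is derived by Hill-equation modelling.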

[3] = Cell Viability - LYMP2-009 (AID 968); also: series mostly up to about 92 µM; nearly all actives have a fitted effect of over 55% in size
[4] = Cell Viability - LYMP2-011 (AID 969); also: nearly all actives have a fitted effect of over 60% in size
In short: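 In this qHTS cytotoxicity format, compounds are tested across concentrations on human lymphoblastoid cells in complete medium for 24 hours at 37 C. Viability is taken as cellular ATP measured by luciferase luminescence.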

[5] = Cell Viability - LYMP2-013 (AID 970); also: series mostly up to about 92 µM; nearly all actives have a fitted effect of over 55% in size
In short: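 Cytotoxicity is scored as a concentration-dependent drop in intracellular ATP in human lymphoblastoid cells after 24 hr compound exposure at 37 C. ATP is quantified by luciferase luminescence, and AC50 values come from Hill-equation modeling.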

[6] = Cell Viability - LYMP2-015 (AID 971); also: nearly all actives have a fitted effect of over 55% in size
In short: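 Cells are seeded at 2500 per well and incubated 5 hr at 37 C. Compounds are added across a concentration series for 24 hr at 37 C. CellTiter-Glo is added, and luminescence is read after 30 min at room temperature.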

[7] = Cell Viability - LYMP2-017 (AID 972); also: series mostly up to about 92 µM; nearly all actives have a fitted effect of over 55% in size
In short: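 Cytotoxicity is scored as a concentration-dependent drop in cellular ATP in a human lymphoblastoid line after 24 hr treatment at 37 C. Values are AC50s from Hill-equation modelling.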

[8] = Cell Viability - LYMP2-019 (AID 973); also: nearly all actives have a fitted effect of over 55% in size
In short: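 Cytotoxicity is scored as a concentration-dependent drop in cellular ATP after cells (2500/well) receive compound for 24 hr at 37 C. Tetraoctylammonium bromide serves as positive control.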

[9] = Cell Viability - LYMP2-021 (AID 974)
In short: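 Loss of cellular ATP, measured with a luciferase-based CellTiter-Glo readout, serves as the toxicity signal in human lymphoblastoid cells treated for 24 hours at 37 C. Potency is reported as AC50 from a standard Hill model.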

[10] = Cell Viability - LYMP2-023 (AID 975)
In short: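 Steps: seed 2500 human lymphoblastoid cells per well, incubate 5 hr at 37 C, add compound for 24 hr at 37 C, add CellTiter-Glo, hold 30 min at room temperature, read luminescence. AC50 derived by Hill modelling.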

[11] = Cell Viability - LYMP2-025 (AID 976); also: series mostly up to about 92 µM
In short: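 Acute cytotoxicity is scored as a concentration-dependent fall in intracellular ATP, measured by luciferase luminescence, in human lymphoblastoid LYMP2-025 cells exposed to compound for 24 hours at 37 C. AC50 values come from standard Hill fits.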

[12] = Cell Viability - LYMP2-002 (AID 977);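 also: series mostly up to about 92 µM; compound exposure lasted 24 h at 37 °C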
In short: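 Human lymphoblastoid cells, 2500/well, complete medium; 5 h 37 C settle; compound 24 h 37 C; CellTiter-Glo, 30 min RT; luminescence. Decrease in ATP = cytotoxicity; AC50 via Hill equation.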

[13] = Cell Viability - LYMP2-006 (AID 978); also: series mostly up to about 92 µM; nearly all actives have a fitted effect of over 60% in size
In short: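 Cells are seeded at 2500 per well and rested 5 hr at 37 C. Compounds are added across a concentration series for 24 hr at 37 C, after which ATP is quantified by luciferase luminescence.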

[14] = Cell Viability - LYMP2-007 (AID 979);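 also: cells exposed to compound for 24 h before reading; nearly all actives have a fitted effect of over 60% in size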
In short: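 Cells are seeded at 2500 per well and rested 5 hr. Compounds are then added over a concentration series for 24 hr at 37 C. CellTiter-Glo is added for 30 min at room temperature before luminescence reading.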

[15] = Cell Viability - LYMP2-008 (AID 980); also: nearly all actives have a fitted effect of over 60% in size
In short: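 Cells seeded at 2500/well and rested 5 hr at 37 C; compounds added over a concentration range and incubated 24 hr at 37 C; CellTiter-Glo added, 30 min at room temperature; luminescence read and AC50 fitted with Hill model.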

[16] = Cell Viability - LYMP2-010 (AID 981); also: nearly all actives have a fitted effect of over 55% in size
In short: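 Steps: seed 2500 LYMP2-010 cells per well; incubate 5 hr at 37 C; add compound; incubate 24 hr at 37 C; add CellTiter-Glo, wait 30 min at room temperature; read luminescence. Concentration-response fitted to Hill equation for AC50.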

[17] = Cell Viability - LYMP2-014 (AID 983); also: series mostly up to about 92 µM; nearly all actives have a fitted effect of over 50% in size
In short: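 Cells are plated at 2500/well and left 5 hr at 37 C. Compounds are added across a concentration range and incubated 24 hr at 37 C in complete medium. CellTiter-Glo is added, and luminescence is read after 30 min at room temperature.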

[18] = Cell Viability - LYMP2-016 (AID 984); also: nearly all actives have a fitted effect of over 55% in size
In short: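 Cells were seeded at 2500 per well and rested 5 hr before a 24 hr compound exposure at 37 C. Viability was then gauged as cellular ATP by luciferase luminescence, with AC50 values fitted to the Hill equation.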

[19] = Cell Viability - LYMP2-018 (AID 985); also: nearly all actives have a fitted effect of over 50% in size
In short: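 Seed 2500 lymphoblastoid cells per well, incubate 5 hr at 37 C, add compound and incubate 24 hr at 37 C, add CellTiter-Glo, wait 30 min at room temperature, then read luminescence.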

[20] = Cell Viability - LYMP2-012 (AID 982)

Measured: Potency

FC(F)(F)c1cccc(Cl)c1
not listed: [20]
inactive: all other assays above

C1CCOC1
not listed: [16]
inactive: all other assays above

Nc1cc(S(=O)(=O)O)ccc1O
not listed: [20]
inactive: all other assays above

CCCCC(CC)C(=O)O (stereo not given)
inactive: all assays above

CCN(Cc1ccccc1)c1ccccc1
not listed: [20]
inactive: all other assays above

O=Cc1cccc(Br)c1
not listed: [16]
inactive: all other assays above

C[C@@H]1O[C@@H](O[C@@H]2[C@@H](O)[C@H](OCCc3ccc(O)c(O)c3)O[C@H](CO[C@@H]3O[C@H](CO)[C@@H](O)[C@H](O)[C@H]3O)[C@H]2OC(=O)/C=C/c2ccc(O)c(O)c2)[C@H](O)[C@H](O)[C@H]1O
not listed: [16]
inactive: all other assays above

CC(=O)OCc1ccco1
inactive: all assays above

CC/C=C1/OC(=O)c2ccccc21
inactive: all assays above

Nc1ccc(Cl)cc1[N+](=O)[O-]
not listed: [16]
inactive: all other assays above

CCC(C)(C)C
not listed: [20]
inactive: all other assays above

C[C@@H]1CC2(OC[C@]3(C)O[C@H]23)O[C@H]2C[C@@]3(C)[C@@H]4CC[C@H]5C(C)(C)C(O[C@@H]6OC[C@@H](O)[C@H](O)[C@H]6O)CC[C@@]56C[C@@]46CC[C@]3(C)[C@@H]12 (stereo not given in full)
not listed: [16]
inactive: all other assays above

CCN(C(=O)N(CC)c1ccccc1)c1ccccc1
inactive: all assays above

Cc1ccc(C)c(O)c1
inactive: all assays above

C=CCCC
inactive: all assays above

Nc1ccc(F)cc1F
not listed: [20]
inactive: all other assays above
